# Measurements taken from PubChem BioAssay (NCATS).
# “And” between values parts separate entries of the source, which are not always exact repeats. Identical values can stand only once. Results filed as inconclusive are left out. Unmarked numbers belong to inactive results. The source made the active and inactive calls. Calls come from the whole dose curve; as a rule, active = well fitted curve in the direction sought with a large enough effect; inconclusive = small, poorly fitted or top-dose-only effect, or another doubt; inactive = no such curve, though single readings can be large; an effect the other way counts as inactive or inconclusive. Where a SMILES comes first, the peptide text is derived from it. Bridges are numbered along the chain shown (N, C = ends). [ ]: non-standard residue; d: D form. The star is where a group is joined. Dab(CH2SO3H) = N[C@@H](CCNCS(=O)(=O)O)C(=O)O; X3 = CC[C@@H](C)CCCCC(=O)*; Dab = NCC[C@H](N)C(=O)O
# Tests used:
# CRL-7250 = normal cell line; experiment: Cytotoxic Profiling of Annotated Libraries Using Quantitative High-Throughput Screening (AID 1296008); details: Five cell lines viability, CellTiter-Glo ATP luminescence, 48-72 h; max response: hits give low values; note: nearly all actives have a fitted effect of over 60% in size; note: potency is the fitted concentration of half-maximal effect; for max response: % is set by controls: 0 for no effect and ±100 for the full control effect
# Summary of the method: (§1)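 Cells exposed to compounds for 48 or 72 hr at 37 degrees Celsius. Viability read as ATP-coupled luminescence with CellTiter-Glo after 10 min at room temperature.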
# HaCat [1] = experiment: as above; details: Five cell lines viability, CellTiter-Glo ATP luminescence, 48-72 h; max response: hits give low values
# Summary of the method: as §1
# KB-3-1 = experiment: as above; details: Five cell lines viability, CellTiter-Glo ATP luminescence, 48-72 h; max response: hits give low values
# Summary of the method: as §1
# NIH3T3 [2] = experiment: as above; details: Five cell lines viability, CellTiter-Glo ATP luminescence, 48-72 h; max response: hits give low values
# Summary of the method: as §1
# HACAT [3] = experiment: qHTS assay to identify novel small-molecules to repurpose for Merkel cell carcinoma treatment (AID 1296009); details: MCC and control cell lines, CellTiter-Glo viability, 72 h; at 44.8 µM (top of the series) unless noted; note: nearly all actives have a fitted effect of over 60% in size
# Summary of the method: (§2)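 Cells were incubated with compound for 72 hr at 37 degree celsius before CellTiter-Glo addition. Luminescence was normalized with no-cell wells as full cytotoxicity and DMSO as baseline.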
# C33A = experiment: Primary qHTS to identify gynecologic anti-cancer compounds using libraries of approved drugs and bioactive compounds (AID 1345084); details: Gynecologic cancer cell panel viability, ATPlite luminescence, 48 h; series mostly up to 57.5 µM; note: nearly all actives have a fitted effect of over 55% in size; note: potency is the fitted concentration of half-maximal effect
# Summary of the method: (§3)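 Luminescence from the ATPlite ATP-monitoring reagent indicates viable cell number; lower signal means cytotoxicity. Cells received compound 16 h after seeding and were exposed for 48 h across five concentrations.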
# CAOV3 = experiment: as above; details: Gynecologic cancer cell panel viability, ATPlite luminescence, 48 h; series mostly up to 57.5 µM
# Summary of the method: as §3
# CASKI = experiment: as above; details: Gynecologic cancer cell panel viability, ATPlite luminescence, 48 h; series mostly up to 57.5 µM
# Summary of the method: as §3
# Es-2 = experiment: as above; details: Gynecologic cancer cell panel viability, ATPlite luminescence, 48 h; series mostly up to 57.5 µM
# Summary of the method: as §3
# HeLa = experiment: as above; details: Gynecologic cancer cell panel viability, ATPlite luminescence, 48 h; series mostly up to 57.5 µM
# Summary of the method: as §3
# HEK293 = experiment: Cytotoxic Profiling of Annotated Libraries Using Quantitative High-Throughput Screening (AID 1296008); details: Five cell lines viability, CellTiter-Glo ATP luminescence, 48-72 h; max response: hits give low values; note: nearly all actives have a fitted effect of over 60% in size; note: potency is the fitted concentration of half-maximal effect; for max response: % is set by controls: 0 for no effect and ±100 for the full control effect
# Summary of the method: as §1
# HEK293T = experiment: qHTS assay to identify novel small-molecules to repurpose for Merkel cell carcinoma treatment (AID 1296009); details: MCC and control cell lines, CellTiter-Glo viability, 72 h; series mostly up to 44.8 µM; note: nearly all actives have a fitted effect of over 60% in size
# Summary of the method: as §2
# NIH3T3 [4] = experiment: as above; details: MCC and control cell lines, CellTiter-Glo viability, 72 h; at 44.8 µM (top of the series) unless noted
# Summary of the method: as §2
# W2 = experiment: qHTS profiling for inhibitors of Plasmodium falciparum proliferation (AID 504749); details: P. falciparum in erythrocytes, SYBR Green DNA, 72 h; series mostly up to 28.7 µM
# Summary of the method: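 Readout was DNA-dye fluorescence from lysed cultures, ex 485/em 535 nm. Parasitized red cells had grown 72 h with compound; data scaled between 0.29 uM artemisinin and DMSO wells and corrected using vehicle-only plates.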
smiles,measurement,setting,value
CC[C@H]1OC(=O)C[C@@H](O)[C@H](C)[C@@H](O[C@@H]2O[C@H](C)[C@@H](O)[C@H](N(C)C)[C@H]2O)[C@@H](CCN2C[C@H](C)C[C@H](C)C2)C[C@@H](C)C(=O)/C=C/C(C)=C/[C@@H]1CO[C@@H]1O[C@H](C)[C@@H](O)[C@@H](OC)[C@H]1OC,max response,CRL-7250,1.46%
same,outcome,HaCat [1],inactive
same,max response,KB-3-1,2.68% and 4.42%
same,outcome,NIH3T3 [2],inactive
same,outcome,HACAT [3],inactive
same,Potency,C33A,inactive
same,Potency,CAOV3,inactive
same,Potency,CASKI,inactive
same,Potency,Es-2,inactive
same,Potency,HeLa,inactive
CCCC(=O)O[C@]1(C(=O)COC(C)=O)CC[C@H]2[C@@H]3C[C@H](F)C4=CC(=O)C=C[C@]4(C)[C@@]3(F)[C@@H](O)C[C@@]21C,max response,KB-3-1,20.2%
C=CC1=C(C)C2=CC3=NC(=C(CC(=O)[O-])C4=NC(=C(C)C4=C([O-])[O-])C=c4[n-]c(c(C)c4CC)=CC1=N2)C(CCC(=O)[O-])C3C.[Cu+2].[Na+].[Na+].[Na+] (stereo not given),max response,KB-3-1,-6.08%
CCCCC(=O)OCC(=O)[C@]1(O)Cc2c(O)c3c(c(O)c2[C@@H](O[C@H]2C[C@H](NC(=O)C(F)(F)F)[C@H](O)[C@H](C)O2)C1)C(=O)c1c(OC)cccc1C3=O,Potency,KB-3-1,8.2 µM (active)
CC(=O)OCC(=O)[C@@]1(O)CC[C@H]2[C@@H]3C[C@H](C)C4=CC(=O)C=C[C@]4(C)[C@H]3[C@@H](O)C[C@@]21C,max response,KB-3-1,15.9%
CCCC(=O)Nc1ncnc2c1ncn2[C@@H]1O[C@@H]2COP(=O)(O)O[C@H]2[C@H]1OC(=O)CCC,max response,KB-3-1,-5.3%
CON(C)C(=O)N1N=C(c2cc(F)ccc2F)S[C@@]1(CCCN)c1ccccc1,max response,CRL-7250,-53.9% and -40.4%
same,Potency,HEK293,4.6 nM (active)
same,Potency,KB-3-1,0.0082 µM (active)
same,max response,NIH3T3 [2],-29.1%
same,Potency,C33A,inactive
N#Cc1ccc2[nH]c(O)c(-c3ccc(CN4CCOCC4)cn3)c2c1,max response,HEK293,-0.745%
same,outcome,HEK293,inactive
same,max response,HaCat [1],-0.0847%
same,max response,NIH3T3 [2],-16.6%
same,outcome,NIH3T3 [2],inactive
same,Potency,HEK293T,inactive
same,outcome,NIH3T3 [4],inactive
same,Potency,C33A,inactive
same,Potency,CAOV3,inactive
same,Potency,CASKI,inactive
same,Potency,Es-2,inactive
CC[C@@H](C)CCCCC(=O)N[C@@H](CCNCS(=O)(=O)O)C(=O)N[C@H](C(=O)N[C@@H](CCNCS(=O)(=O)O)C(=O)N[C@H]1CCNC(=O)[C@H]([C@@H](C)O)NC(=O)[C@H](CCNCS(=O)(=O)O)NC(=O)[C@H](CCNCS(=O)(=O)O)NC(=O)[C@H](CC(C)C)NC(=O)[C@@H](CC(C)C)NC(=O)[C@H](CCNCS(=O)(=O)O)NC1=O)[C@@H](C)O (X3-[Dab(CH2SO3H)]T[Dab(CH2SO3H)][Dab][Dab(CH2SO3H)][dL]L[Dab(CH2SO3H)][Dab(CH2SO3H)]T; lactam 4-C),max response,KB-3-1,9.65%
CC(=O)N(CC(C)C(=O)O)c1c(I)cc(I)c(N)c1I (stereo not given),max response,KB-3-1,-8.47%
CC(=O)OCC(=O)[C@@]12OC3(CCCC3)O[C@@H]1C[C@H]1[C@@H]3CCC4=CC(=O)C=C[C@]4(C)[C@@]3(F)[C@@H](O)C[C@@]12C,max response,KB-3-1,-4.92%
CC1(C)S[C@@H]2[C@H](NC(=O)Cc3ccccc3)C(=O)N2[C@H]1C(=O)O,max response,KB-3-1,-8.27%
CC(=O)O[C@]1(C(C)=O)CC[C@H]2[C@@H]3CCC4=CC(=O)CC[C@]4(C)[C@@]3(F)[C@@H](O)C[C@@]21C,max response,KB-3-1,28.7%
CCCCC(C)(O)C/C=C/[C@H]1[C@H](O)CC(=O)[C@@H]1CCCCCCC(=O)OC (stereo not given in full),max response,KB-3-1,3.19%
CC(Oc1ccccc1)C(=O)N[C@@H]1C(=O)N2[C@@H]1SC(C)(C)[C@@H]2C(=O)O (stereo not given in full),max response,KB-3-1,-0.849%
O=C(O)c1cc(=O)c2c3nc4ccccc4oc-3cc(=O)c2[nH]1,max response,KB-3-1,-4.67%
CC1(C)C(C=C(Cl)Cl)C1C(=O)OCc1cccc(Oc2ccccc2)c1 (stereo not given),max response,KB-3-1,-12.6%
OC[C@H]1O[C@@H](n2cnc3c2NC=NC[C@H]3O)C[C@@H]1O,max response,CRL-7250,4.05%
same,outcome,HEK293,inactive
same,max response,KB-3-1,-3.14% and 0.256%
same,max response,NIH3T3 [2],-9.01%
same,Potency,HEK293T,inactive
same,Potency,C33A,inactive
same,Potency,CAOV3,inactive
same,Potency,CASKI,inactive
same,Potency,Es-2,inactive
same,Potency,HeLa,inactive
CC(C)C(=O)OCC(=O)[C@@]12O[C@H](C3CCCCC3)O[C@@H]1C[C@H]1[C@@H]3CCC4=CC(=O)C=C[C@]4(C)[C@H]3[C@@H](O)C[C@@]12C,max response,KB-3-1,-5.72%
C[C@]12C=CC(=O)N[C@@H]1CC[C@@H]1[C@@H]2CC[C@]2(C)[C@@H](C(=O)Nc3cc(C(F)(F)F)ccc3C(F)(F)F)CC[C@@H]12,max response,KB-3-1,5.03%
COc1cc2c(Nc3ccc(Cl)c(Cl)c3F)ncnc2cc1OCC1C[C@@H]2CN(C)C[C@@H]2C1 (stereo not given in full),Potency,HEK293,16.4 µM (active) and 13.2 µM (active)
same,Potency,HaCat [1],231 nM (active) and 11.7 nM (active)
same,Potency,KB-3-1,18.4 µM (active)
same,Potency,NIH3T3 [2],1.3 µM (active) and 8.31 µM (active)
same,Potency,CAOV3,31.6 µM (active)
same,Potency,CASKI,11.2 µM (active)
CC(C)N=c1cc2n(-c3ccc(Cl)cc3)c3ccccc3nc-2cc1Nc1ccc(Cl)cc1,max response,KB-3-1,6.76%
CN1CCC(CN2c3ccccc3Sc3ccccc32)C1 (stereo not given),max response,KB-3-1,-8.09%
O=C(O)c1cc(O)c2c(c1)[O][Bi][O]2,Potency,W2,inactive
same,max response,KB-3-1,2%
CC(C(=O)O)c1ccc(N2Cc3ccccc3C2=O)cc1 (stereo not given),Potency,W2,inactive
same,max response,KB-3-1,-24.5%
CO[C@H]1C=CO[C@@]2(C)Oc3c(C)c(O)c4c(O)c(c5c(nc6cc(C)ccn65)c4c3C2=O)NC(=O)/C(C)=C\C=C[C@H](C)[C@H](O)[C@@H](C)[C@@H](O)[C@@H](C)[C@H](OC(C)=O)[C@@H]1C,max response,KB-3-1,5.41%
